Compounds without any hit were thinned out: in the full panel of roughly 79,000, 15% have a hit. Unmarked numbers belong to inactive results. Calls of active or inactive are those of the source. Rule as the data show it: active = growth inhibition above about 70%; inactive = the rest.
Legend:
[1] = NCI Yeast Anticancer Drug Screen. Data for the rad50 strain (AID 155);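 also: 0% = growth of vehicle-only cultures of the same strain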; conditions: S. cerevisiae rad50 strain growth inhibition; at 50.0 µM; active compounds read high
How it was run: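 Relative growth inhibition (compound vs vehicle) was measured in yeast with a defined repair-gene alteration.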

[2] = NCI Yeast Anticancer Drug Screen. Data for the mec2-1 strain (AID 157); conditions: S. cerevisiae mec2-1 strain, at 50.0 µM, active compounds read high
How it was run: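 Vehicle-treated cultures served as reference for growth inhibition of compound-exposed mec2-1 yeast.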

[3] = NCI Yeast Anticancer Drug Screen. Data for the sgs1 mgt1 strain (AID 161);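 also: 0% = growth of cultures given vehicle only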; conditions: S. cerevisiae sgs1 mgt1 strain, at 50.0 µM, active compounds read high
How it was run: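 Test agents were incubated with a DNA-repair-mutant yeast strain. Growth was then read and compared against vehicle-treated controls.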

[4] = NCI Yeast Anticancer Drug Screen. Data for the cln2 rad14 strain (AID 165);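 also: 0% = growth equal to vehicle treated cultures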; conditions: S. cerevisiae cln2 rad14 strain, at 50.0 µM, active compounds read high
How it was run: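 Each compound was tested on cln2 rad14 yeast. Inhibition of growth was calculated against vehicle-exposed controls.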

[5] = NCI Yeast Anticancer Drug Screen. Data for the bub3 strain (AID 167); conditions: S. cerevisiae bub3 mutant strain, at 50.0 µM, active compounds read high
How it was run: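 Screening used yeast with an engineered genetic alteration affecting cell cycle control. Compound-exposed cultures were compared with vehicle cultures, and reduced growth was taken as inhibition.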

[6] = NCI Yeast Anticancer Drug Screen. Data for the mlh1 rad18 strain (AID 175); conditions: S. cerevisiae mlh1 rad18 strain growth inhibition; at 50.0 µM; active compounds read high
How it was run: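 Vehicle-treated cultures served as the reference for growth inhibition in a yeast strain carrying DNA damage repair alterations exposed to each compound.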

SMILES	growth inhibition [1]	growth inhibition [2]	growth inhibition [3]	growth inhibition [4]	growth inhibition [5]	growth inhibition [6]
Nc1c(N=Nc2ccccc2)cc(S(=O)(=O)O)c2ccccc12	2.8%	-23.4%	-1.65%	6.65%	3.2%	-2.1%
Nc1ccc2nc(-c3ccccc3)[nH]c2c1	-13.8%	-8.65%	-13.3%	1.55%	0.6%	-3.8%
O=C1OC(=O)C2=C1CCCC2	8.05%	-18.9%	18.8%	-1.15%	-18%	6.7%
COc1cc(NS(=O)(=O)c2ccc(N)cc2)nc(OC)n1	-28.3%	-11.3%	-11.1%	-60.2%	-22.6%	-3.9%
CC(=O)OCC12CCC(O1)C1C(=O)OC(=O)C12 (configuration not stated)	-3.85%	-2.25%	-9.2%	-3.4%	-11.1%	1.05%
O=[N+]([O-])c1ccc2c3c(ccc([N+](=O)[O-])c13)CC2	-9.35%	-13.3%	-6.75%	-29.2%	-18.4%	-18.3%
CC1(Nc2ccccc2)OC(=O)c2ccccc21 (configuration not stated)	-14.2%	-13.7%	-15.4%	-8.85%	-7.4%	-0.85%
CN(C)c1ccc2c(c1[N+](=O)[O-])Cc1ccccc1-2	18.3%	3.3%	6.75%	14.6%	32.2%	6.05%
COc1cc(Br)cc2nc(-c3cccs3)oc12	-15.3%	-46.9%	-62.2%	-24.6%	-8.1%	-32.5%
CSc1nc(=O)n(CCC#N)nc1SC	32.6%	21.9%	34.9%	-7.65%	4.25%	12.2%
Cc1cc(S(=O)(=O)Nc2n[nH]c(N)n2)c(SCC(=O)O)cc1Cl	-2.5%	-0.3%	-27.6%	8.55%	1.85%	18.9%
OCCNc1ncnc2ccccc12	-16.6%	-1.7%	4.35%	-4.7%	6.15%	-18.9%
CC(C#N)(CCl)OS(=O)(=O)CCCl (configuration not stated)	37.4%	21.4%	6.4%	16.9%	48.7%	25.4%
CCCCCCCCN1CSC(=S)N(c2ccc3[nH]c(=S)sc3c2)C1	48.9%	17.6%	34%	27.9%	5.2%	35.5%
c1ccc(CCN2CCN(CCc3ccccn3)CC2)nc1	6.25%	6%	-6.95%	-19.6%	3.8%	0.2%
COC(=O)c1cc(OC)c2cccnc2c1Nc1ccccc1	-7.75%	12.2%	9.25%	0.6%	11.1%	-6.8%
CON	-16.2%	-5.35%	2.4%	-13.1%	0.3%	-12.2%
Cc1cc2c(c(S(=O)(=O)c3ccc(Cl)cc3[N+](=O)[O-])c1)NCCC2	6.4%	11%	8.25%	15.3%	15.7%	-0.7%
O=c1c(-c2ccccc2)c2oc(c1-c1ccccc1)CSCc1cccc(c1)CSC2	15%	-0.1%	-3.55%	-28.9%	-20.6%	7.8%
CCCn1c(SCC)c2ccccc2c1-c1nc(F)nc(F)n1	-11.8%	-21.8%	-6.75%	18.9%	-20.7%	4.1%
CNc1ccc(CC(=O)O)cc1	-2.75%	3.85%	-2.45%	-42%	-2.05%	1.8%

SMILES	growth inhibition [1]	growth inhibition [2]	growth inhibition [3]	growth inhibition [4]	growth inhibition [5]	growth inhibition [6]
CC1=NN(C)C(=O)C1	1.45%	3.3%	1.9%	-0.4%	-3.05%	9.25%
C[C@@]12CCC(=O)C=C1CC[C@H]1C2C(=O)C[C@]2(C)C1CC[C@@]2(O)C(=O)COC(=O)CCC(=O)O (some centres not stated)	0.1%	10.3%	-19.8%	4.45%	6.95%	0.25%
CCN(CC)CCCC(C)Nc1c2cc(OC)cc(C)c2nc2c(C)c(Cl)ccc12 (configuration not stated)	21.6%	50.6%	13.8%	19.2%	4.35%	29.4%
CCC(C)(NC(N)=O)c1ccccc1 (configuration not stated)	-6.9%	10.4%	-12.1%	-7.5%	-12.9%	-7.35%
OC1(C#CC2(O)CCCC2)CCCC1	-8.9%	-11.9%	15.4%	-8.05%	-1.2%	23.9%
O=[N+]([O-])c1ccc2c(ccn2C2OCC(O)C(O)C2O)c1 (configuration not stated)	5.7%	13.6%	8.7%	-3.55%	18.1%	-2.7%
CCCCCCCCCCC(CO)CCCCCCCC (configuration not stated)	-14.8%	8.85%	5.85%	-1.55%	-9.45%	4%
Cc1cccc(-c2cc3cccnc3nc2NN=O)c1C	64.8%	68%	75.7% (active)	39.3%	67.1%	76.5% (active)
COc1ccc(-c2cc(C(=O)Nc3cc(Cl)cc(Cl)c3)c3ccccc3n2)cc1	-13.7%	-18.6%	-25.8%	-0.85%	-17.6%	1.55%
N#Cc1c(-c2ccco2)cc(-c2ccccc2)[nH]c1=O	31.8%	8.1%	18.1%	33.3%	9.7%	25.6%
CCOC(=O)/C=C1\CCCC12OCCO2	29.2%	-3.65%	3.1%	19.2%	-5.75%	-6.1%
O=S1(=O)C=CC(N/N=C/c2cc(Cl)cc(Cl)c2)=C1	37.7%	9.3%	20.5%	-38.2%	26.9%	26.6%
O=c1cc(Nc2ccccc2)c2ccccc2[nH]1	-3.3%	-20.1%	7.3%	12.6%	-15.3%	23.3%
COc1ccc(C2ON(c3ccccc3)CC=C2C)cc1 (configuration not stated)	36%	-3.2%	5.55%	13.1%	19.4%	13.1%
CCOC(=O)/C(C#N)=C/c1ccc(C)o1	19.1%	3.1%	27.4%	33%	31.1%	35%
C/C=C/Cc1ccc(O)cc1	4.9%	-6%	-1%	-25.4%	-1.4%	-1.05%
COc1cc(C(=O)O)ccc1OS(=O)(=O)O	-17.4%	-62.5%	-10.7%	-21.6%	-11%	-31.3%
OC(NN=C1CCCC1)(C(F)(F)Cl)C(F)(F)Cl	-12.9%	-19.9%	-4.45%	-25.3%	-14.2%	9.15%
OCCCOCc1ccccc1	39.8%	27.4%	30.9%	30.3%	17.5%	12.2%
CCN=C(NCC)N(CC)CC	-20.4%	-5.75%	-12.8%	-11.6%	25.3%	-11.8%
Cc1ccc(OC/C=C/c2ccc(C#N)cc2)cc1	2.55%	0.05%	-4.15%	-17.6%	1.8%	-3%
